ADAM10 inh: human ADAM10 inhibitors, primary screen, biochemical, QFRET, HTS | recombinant ADAM10, EDANS/DABCYL FRET peptide cleavage, 3 h | inhibition, % at 7 µM | 0.62% of 370,000 active | AID 720582, 2013;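 active = inhibition above a per-campaign cutoff equal to the mean of compounds falling between control-based bounds plus 3 SD, cut at about 20% in these data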;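 also: 0% = DMSO wells while the 100% control is not disclosed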
proKLK7 act: proKLK7 zymogen activators, primary screen, biochemical, fluorescence intensity. Kallikrein-7 (Homo sapiens), P49862. purified proKLK7, EDANS-DABCYL substrate fluorescence; 100% is mature enzyme control, 0% vehicle. activation, % at 7 µM. 0.9% of 370,000 active. AID 652039, 2013;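 active = activation above the mean of all tested compounds plus 3 SD, computed per campaign excluding outliers beyond control limits, cut at about 13% in these data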
Target sequence (P49862 whole entry, looked up): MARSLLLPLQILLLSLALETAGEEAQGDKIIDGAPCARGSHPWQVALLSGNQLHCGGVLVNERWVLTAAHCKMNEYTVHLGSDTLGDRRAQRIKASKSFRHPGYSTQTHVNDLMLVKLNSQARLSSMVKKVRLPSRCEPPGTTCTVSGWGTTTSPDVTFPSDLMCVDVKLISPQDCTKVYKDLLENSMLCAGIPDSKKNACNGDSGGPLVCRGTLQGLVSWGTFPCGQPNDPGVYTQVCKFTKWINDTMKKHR
PLCg1 inh: PLC-gamma1 enzyme inhibitors, primary screen, biochemical, fluorescence, purified enzyme. 1-phosphatidylinositol 4,5-bisphosphate phosphodiesterase gamma-1 (Homo sapiens), P19174. AID 720700, 2013. inhibition, % at 12.2 µM. 0.84% of 370,000 active. fluorogenic substrate; in the data active = inhibition above about 9.5%
ADAM17 inh: ADAM17 inhibitors, primary screen, biochemical, QFRET; inhibition, % at 6.95 µM; AID 720648, 2013; 0.83% of 370,000 active; recombinant ADAM17, EDANS/DABCYL FRET peptide cleavage; Disintegrin and metalloproteinase domain-containing protein 17 (Homo sapiens), P78536;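 active = inhibition above the mean of compounds lying between control limits plus 3 SD, set per campaign, cut at about 8.5% in these data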;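 also: 0% = DMSO-only wells as the low control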
PLCb3 inh: human PLC-beta3 inhibitors, primary screen, biochemical, fluorescence | 1-phosphatidylinositol 4,5-bisphosphate phosphodiesterase beta-3 (Homo sapiens), Q01970 | Purified PLC-beta3, fluorogenic substrate | inhibition, % at 12.2 µM | 0.18% of 370,000 active; in the data active = inhibition above about 11%;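 also: 0% = median of compound wells on plate and 100% = full blocker control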
KLK7 act conf: proKLK7 zymogen activators, confirmation, biochemical, fluorescence intensity, triplicate; activation, % at 7 µM; 68% of 3,200 active; purified proKLK7, EDANS-DABCYL substrate fluorescence; scaled: vehicle 0, mature enzyme 100; shares compounds with proKLK7 act;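 active = activation, as change over the incubation, above the mean of all tested compounds plus 3 SD, cut at about 13% in these data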
EDANS interfere: EDANS-DABCYL substrate optical interference, artefact control for kallikrein-7 zymogen activator project, biochemical, fluorescence intensity, high throughput; 80% of 3,200 active; shares compounds with proKLK7 act; no enzyme, 4 h; solvent 0%, active enzyme control 100%; activation, % at 7 µM;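 active = activation above the all-compound mean plus 3 SD, ignoring values outside control-based bounds, cut at about 4.8% in these data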;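 also: value is the 4 h activation minus the activation read at time zero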
K7 EDANS ctr: optically interferes with EDANS-DABCYL fluorescence, kallikrein-7 activator counter-screen. shares compounds with proKLK7 act. EDANS-DABCYL peptide fluorescence interference, no enzyme. EC50, µM. 20% of 250 active;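 active = compounds that raise the fluorescence signal in this interference counterscreen, with EC50 at or below 10 µM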;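 also: intact quenched peptide substrate alone read at 355 nm excitation and 520 nm emission; signal is fluorescence gain from T0 to T4 after four hours at room temperature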
Active calls of the source: *; i = inactive; / = no result shown. Sampled rows, rich in hits. Any-hit rate of the full collection: about 2.9%.

SMILES	ADAM10 inh	proKLK7 act	PLCg1 inh	ADAM17 inh	PLCb3 inh	KLK7 act conf	EDANS interfere	others
O=c1nc(Oc2ccccc2)nc2ncccn12	-8.2	-0.6	-5.0	-6.4	-6.7	/	/
CCOC(=O)c1c(-c2ccccc2)cn2c(C)cc(C)nc12	i	12.7*	i	-168.2	i	5.9	-1.6
COc1ccc(NC(=O)CN2CCC(C(N)=O)CC2)cc1	-2.4	-0.5	1.5	0.3	5.6	/	/
CC(C)=CCn1c2ccc(NC(=S)NC3CC3)cc2c(=O)n1C	i	18.1*	-496.8	i	i	13.8*	13.9*
COC(=O)c1ccc(CN2CCCC(CNC(=O)Cc3ccc(OC)cc3)C2)cc1 (stereo not drawn)	1.2	-0.1	-1.2	-0.1	-5.0	/	/
OC(c1ccccc1)c1nc(/C=C/c2ccccc2)cs1 (stereo not drawn)	9.0	-0.1	3.6	4.2	3.8	/	/
COc1cc2c[n+](C)c3c4ccccc4ccc3c2cc1OC	i	26.2*	i	-330.1	i	10.5	16.0*
CCOc1cccc2sc(N3CCN(C(=O)c4ccc5ncsc5c4)CC3)nc12	-9.2	0.6	-0.9	-3.2	-0.7	/	/
N=C1c2c(cc(=O)n3c2[nH]c2ccccc23)CN1CCN1CCOCC1	i	14.9*	-301.5	i	-436.4	-5.7	-6.0
CCOC(=O)NN1C(=O)c2ccccc2NC1C (stereo not drawn)	i	13.3*	-478.2	-325.3	i	25.5*	28.3*
O=C1CCN(Cc2ccccc2)CCN1[C@H](CO)c1ccccc1	5.4	0.8	1.6	-2.3	2.0	/	/
O=C(CSc1nc2ccc(Cl)cc2[nH]1)Nc1ccc2c(c1)CCC2	13.0	0.4	2.6	5.2	3.1	/	/
COc1cc(CNC(=O)Nc2nc(C(N)Cc3ccc(C(F)(F)F)cc3)cs2)cc(OC)c1OC (stereo not drawn)	2.4	0.0	4.8	4.3	3.2	/	/
O=C(c1ccc(Cn2c(=S)[nH]c3ccc(N4CCOCC4)cc3c2=O)cc1)N1CCC(N2CCCCC2)CC1	-70.3	27.6*	i	-24.7	i	-34.4	-40.8
CCCN1C(=O)c2ccccc2NC1c1ccc(OC)cc1O (stereo not drawn)	i	18.6*	-260.5	-318.0	-321.0	15.0*	15.8*
COc1ccc(-c2coc3cc(OC(C)=O)c(OC)cc3c2=O)cc1	-332.6	42.9*	-270.1	-83.2	-363.1	153.5*	110.6*
O=C(NCCCN1CCOCC1)c1cc2c(=O)[nH]c3ccccc3c2s1	i	13.6*	-292.4	-455.8	-379.1	11.5	12.0*
O=C(NCCc1ccccc1)c1coc(=O)c(Br)c1	-430.9	13.5*	-121.2	-195.1	-153.8	32.1*	25.9*	K7 EDANS ctr=i
Fc1cccc(/C=N/n2c(C3CCCCC3)n[nH]c2=S)c1	0.3	1.3	-4.8	0.3	-3.4	/	/
N#Cc1ccc(-c2ccc(OCC(=O)Nc3cccnc3)cc2)cc1	-14.7	18.0*	-1.6	-9.4	-13.8	-0.6	-0.9
O=C(O)c1c2c(nc3ccccc13)/C(=C/c1ccc(O)cc1)CC2	-92.8	28.2*	-310.4	-25.3	-473.4	68.2*	70.2*
Nc1[nH]c(C(=O)c2ccccc2)c(-c2ccc(Br)cc2)c1C(=O)c1ccccc1	-3.7	-0.7	-3.3	-1.7	-2.3	/	/
CCCCN(C)C(=O)c1cc2cc3ccc(OC)cc3nc2o1	i	12.3	-189.7	i	-282.6	/	/
O=C(c1ccc(S(=O)(=O)N2CCCC2)cc1)N1CCCCC1	-11.1	-0.3	2.9	0.9	-6.3	/	/
COc1ccc([C@@H]2[C@@H]3C(=O)N(C(C)(C)C)C(=O)[C@@H]3[C@]3(Cc4ccccc4)C(=O)N(c4cccc(C)c4)C(=O)N23)cc1	9.7	0.4	2.2	1.3	3.8	/	/
SMILES	ADAM10 inh	proKLK7 act	PLCg1 inh	ADAM17 inh	PLCb3 inh	KLK7 act conf	EDANS interfere	others
O=C(NCc1ccco1)/C(=C/c1ccc(C(F)(F)F)cc1)c1nc2ccccc2[nH]1	-119.5	61.1*	-44.7	-37.3	-53.6	84.1*	95.9*
COc1ccc2nc(Cl)cc(Cl)c2c1	2.3	-0.7	0.0	-1.3	0.4	/	/
O=C(NCC1CCCO1)c1coc2nc3ccccc3nc12 (stereo not drawn)	i	79.8*	-333.8	i	-399.3	308.2*	292.6*
CCOC(=O)C1=C2c3cc(OC)c(OC)cc3CC(C)(C)N2C(=O)C1=O	-149.5	24.3*	-111.5	-43.7	-121.3	5.3	5.9*
CC(=O)NC(c1cccc([N+](=O)[O-])c1)c1ccc2cccnc2c1O (stereo not drawn)	9.2	0.2	0.0	1.8	2.4	/	/
COc1cc(/C=C/C(=O)c2ccc(O)cc2)ccc1OCC#N	-18.4	15.8*	-12.2	4.2	-17.6	3.0	4.2*
CCOC(=O)COc1ccc2nsnc2c1Cl	-258.2	38.1*	-319.5	-90.8	-361.1	36.8*	40.7*
O=C(c1nc2n(n1)C(c1ccc(Cl)cc1)C=C(c1ccccc1)N2)N1CCOCC1 (stereo not drawn)	-143.2	54.3*	i	-48.1	i	-37.2	-34.4
O=C(c1cc(Cl)cc(Cl)c1)N1CC[C@H]2[C@H](CCCN2Cc2cc(F)cc(F)c2)C1	-0.7	0.1	-1.5	0.6	0.3	/	/
COc1cccc(N2CCN(S(=O)(=O)c3cc4c(cc3Cl)NC(=O)CO4)CC2)c1	8.5	-0.4	2.3	2.8	7.3	/	/
CC(NCc1ccco1)C(=O)N1CCN(c2ccc(F)cc2)CC1 (stereo not drawn)	4.8	0.1	6.6	-0.1	7.4	/	/
CCOC(=O)N1CCN(C(=O)COc2cc(C)c(Cl)c(C)c2)CC1	4.4	-0.5	2.6	-0.2	2.5	/	/
COc1ccc(CC(N)c2csc(NC(=O)Nc3ccccc3C(C)C)n2)cc1 (stereo not drawn)	-2.9	-0.1	1.4	-2.0	6.7	/	/
COc1ccc2c(c1)c1ncn(CCN3CCCC3)c(=O)c1n2C	i	24.3*	-218.0	-208.0	-279.6	4.0	5.9*
COc1ccccc1/C=C/C(=O)OCC(=O)Nc1ccc2c(c1)OCCO2	-36.0	0.1	-1.3	-9.6	-8.7	/	/
CCOC(=O)c1ccccc1NC1CC(=O)N(c2ccccc2C)C1=O (stereo not drawn)	i	192.9*	-292.8	-464.9	-364.0	169.0*	160.8*
